Screens as filed in PubChem.
Sampled rows, rich in hits. Any-hit rate of the full collection: about 7.6%.
HEK293 cAMP cs: parental HEK293 cAMP activation (counter-screen). Potency, µM (titrated, usually from 57.1 µM), inactives show at the top dose activation, hits mostly activators. parental HEK293 CNG cAMP sensor, membrane potential fluorescence. hit rate 2.5% among 73,000. AID 938; further: % of control where 0% means no effect; nearly all actives have a fitted effect of over 55% in size
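Counterscreen for endogenous-receptor signalling: CNG-channel HEK 293 cells report cAMP rise by membrane depolarization. After 60 min dye equilibration with 100 uM RO 20-1724, compounds incubated 30 min before bottom-read fluorescence at 590 nm.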
Tau fil binding: binders of human tau filaments; recombinant tau filaments, thioflavin S fluorescence, 15 h; filaments grown with octadecylsulfate alongside compound; hit rate 2% among 71,000; P10636; Potency, µM (highest dose often 57.1 µM), inactives show top-dose activity change, negative = inhibition;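 further: on the % scale 0 is the no-effect control and ±100 the full control effect; actives lower thioflavin S fluorescence by blocking filaments or displacing dye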
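ThS-based fibril read: tau 1 uM final, inducer ODS 30 uM final, 37 C for 15 h, ex 450/em 510 nm.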
ERK AVP block: inhibitors of vasopressin-stimulated ERK signaling pathway. HEK293-V1b, vasopressin-stimulated pERK AlphaScreen. hit rate 0.99% among 72,000. Potency, µM (series often up to 57.5 µM), for the others: at the top dose activity, negative = inhibition, most hits filed as inhibitors; further: on the % scale 0 is the no-effect control and ±100 the full control effect; nearly all actives have a fitted effect of over 55% in size
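Overnight-seeded V1b-HEK293 cells in 1% FBS got compound, then vasopressin (25 nM final, 5 min, 37C), then lysis buffer. AlphaScreen detection of phospho-ERK; activity normalized to basal and full-stimulation controls.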
TSHR ag: agonists of human thyroid stimulating hormone receptor; P16473; HEK293-CNG-TSHR cells (CNG channel as cAMP sensor), membrane potential dye, cAMP; Potency, µM (titrated, usually from 57.1 µM), for inactives: at the top dose activation, most hits filed as activators; hit rate 0.48% among 73,000; AID 926; active means well fitted activation curve with a large enough effect in the main read-out, with a control signal flat, not every such curve was filed as active; inconclusive means small, poorly fitted or top-dose-only effect, or a change in a side signal; inactive means no such curve, though single readings can be large or run the other way; % of control where 0% means no effect;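 further: the control signal comes from parental cells without the receptor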
Target sequence (P16473 whole entry, looked up): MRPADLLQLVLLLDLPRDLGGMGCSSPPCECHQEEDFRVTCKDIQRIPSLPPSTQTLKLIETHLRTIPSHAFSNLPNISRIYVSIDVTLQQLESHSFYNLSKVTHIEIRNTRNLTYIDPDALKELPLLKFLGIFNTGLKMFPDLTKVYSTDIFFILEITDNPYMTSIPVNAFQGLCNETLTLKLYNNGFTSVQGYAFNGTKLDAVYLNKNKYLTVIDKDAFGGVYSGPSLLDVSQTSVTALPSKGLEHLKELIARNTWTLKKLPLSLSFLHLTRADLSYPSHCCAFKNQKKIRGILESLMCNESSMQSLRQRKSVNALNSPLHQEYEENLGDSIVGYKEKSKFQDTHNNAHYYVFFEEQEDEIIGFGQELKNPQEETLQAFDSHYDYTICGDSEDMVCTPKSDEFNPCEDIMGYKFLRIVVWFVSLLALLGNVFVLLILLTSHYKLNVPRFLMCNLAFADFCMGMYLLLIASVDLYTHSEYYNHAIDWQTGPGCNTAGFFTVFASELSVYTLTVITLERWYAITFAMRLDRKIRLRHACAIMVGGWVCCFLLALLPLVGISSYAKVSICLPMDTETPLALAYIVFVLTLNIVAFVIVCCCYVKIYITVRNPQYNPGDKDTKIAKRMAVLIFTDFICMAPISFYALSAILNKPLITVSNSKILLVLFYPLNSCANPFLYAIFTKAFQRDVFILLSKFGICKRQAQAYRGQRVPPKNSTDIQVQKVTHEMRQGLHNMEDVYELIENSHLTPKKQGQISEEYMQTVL
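HEK 293 cells stably expressing TSHR and a modified CNG channel, with CNG-only parental cells as counterscreen, were preloaded 60 min at room temperature with membrane potential dye containing 100 uM RO 20-1724. Compound exposure was 30 min, and depolarization was read as fluorescence at 590 nm.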
CRE-bla Fsk: CRE-bla signaling modulation under forskolin stimulation; CHO CRE-bla reporter (cAMP response element driving beta-lactamase), forskolin EC10, beta-lactamase ratio; AID 662; hit rate 2.5% among 71,000; Potency, µM (doses to about 38.2 µM), without a hit: top-dose activity change, negative = inhibition, most hits filed as activators; active means well fitted activation curve with a large enough effect in the signal ratio, with a control signal flat, not every such curve was filed as active; inconclusive means small, poorly fitted or top-dose-only effect, or effect the other way, or a change in a side signal; the % refers to the signal ratio; further: % of control where 0% means no effect
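CHO CRE-bla cells, overnight plating in Opti-MEM with 0.5% dialyzed FBS; cpd titration + EC10 NKH 477, 3 h 37 °C; CCF4 2 h RT; ex 405/em 460 vs 530 ratio → %Activity, AC50.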
Active calls of the source: *; ? = inconclusive; nt = no result given; [ ] = remark or other dose. Unless noted, the call rests on the fitted dose curve; in most records, active means well fitted curve in the direction sought with a large enough effect; inconclusive means small, poorly fitted or top-dose-only effect, or another doubt; inactive means no such curve, though single readings can be large; an effect the other way counts as inactive or inconclusive. Potency means the concentration at half of the fitted maximal effect.

SMILES	HEK293 cAMP cs	Tau fil binding	ERK AVP block	TSHR ag	CRE-bla Fsk
Cc1ccc(C(C(=O)NC2CCCC2)N(Cc2ccc(F)cc2)C(=O)c2csnn2)o1 (stereo not given)	15.8µM*	36.9%	0.0%	?	-4.8%
O=C(CSc1nc2ccccc2o1)Nc1nc2ccccc2s1	?	74.7%	-15.5%	?	-0.6%
Fc1ccc2nc3[nH]c4ccccc4c3nc2c1	5.7%	-26.1%	?	3.7%	7.94µM*
COc1ccc(-c2cc(C(F)F)n3ncc(C(=O)N4CCN5CCCC5C4)c3n2)cc1 (stereo not given)	15.8µM*	-22.5%	-4.2%	?	?
c1ccc(Cc2nn3c(C4COc5ccccc5O4)nnc3s2)cc1 (stereo not given)	4.7%	-16.1%	?	17.9%	?
CN(C)Cc1ccccc1-c1nc(N(C)Cc2ccco2)c2ccccc2n1	12.6µM*	24.5%	9.8%	?	24.0%
CCOC(=O)[C@]1(C(NC(=O)OC)c2cccc(F)c2)CCCC1=O (stereo not given in full)	1.8%[11.4 µM]	nt	5.8%[11.5 µM]	-1.2%[11.4 µM]	nt
CCC/C=C(\CCC)C(NS(C)(=O)=O)c1ccccc1 (stereo not given)	18.9%	-11.2%	5.5%	18.6%	2.9%
Cn1c(C(=O)N2CCc3ccccc32)cc2c(=O)n3ccccc3nc21	0.1%	27.6%	11.6%	4.3%	?
O=C(Nc1nccs1)c1ccc(S(=O)(=O)NCc2cccs2)cc1	6.0%	0.8%	-23.0%	7.2%	-8.3%
CCC(=O)NCCc1cc2cc(C)c(C)cc2[nH]c1=O	-9.1%	9.7%	7.1%	nt	5.1%
COc1ccc2ccccc2c1C1CC(=O)N2CN(C3CCCCC3)CSC2=C1C#N (stereo not given)	?	12.6µM*	5.1%	?	?
Cc1ccc(C)n1-c1ccc(N2CCOCC2)cc1	5.1%	25.1µM*	?	-11.1%	1.5%
Cn1cccc1Cc1nnc(SCC(=O)Nc2ccc3c(c2)OCO3)n1CCc1ccccc1	10.0%	-5.7%	15.8µM*	10.7%	-16.3%
COC(=O)N1CCC2(CCCN(Cc3nccs3)C2)CC1	?	6.1%	-24.0%	?	2.1%
CCN(C(=O)c1ccnc(C(C)(C)C)c1)c1ccccc1	20.8%	0.4%	8.2%	16.4%	18.5%
CCCCOCCCNC(=O)Cc1cccs1	1.58µM*	-8.4%[11.4 µM]	-10.7%	?	?
N#CCCn1c(=O)c(-c2ccc(F)cc2)nc2cnc(Oc3ccccc3)nc21	?	260.5%	2.0%	?	?
COc1ccc(N2CSC3=C(C#N)C(c4cccc(OC)c4OC)CC(=O)N3C2)cc1 (stereo not given)	?	?	-21.5%	?	3.98µM*
COCCn1c(=N)c(C(=O)NCCc2ccccc2)cc2c(=O)n3cccc(C)c3nc21	0.8%	3.16µM*	-9.2%	3.4%	?
O=C(O)[C@H]1CN(CCCP(=O)(O)O)CCN1	13.7%	?	-4.4%	6.0%	-17.3%
Cn1c(C(=O)NCc2ccccn2)cc2c(=O)n3ccccc3nc21	?	4.4%	4.2%	?	2µM*
COC(=O)C/C=C\[C@@H](C)[C@@H](/C=N\OC[C@@H](O)[C@H]1O[C@H]2OC(C)(C)O[C@H]2[C@@H]1O)NS(=O)(=O)c1ccc(C)cc1	-2.8%[11.4 µM]	nt	6.7%[11.5 µM]	-9.1%[11.4 µM]	nt
COC(=O)Cc1c(C)c2cc(Cl)c(OC(=O)c3ccco3)cc2oc1=O	5.8%	17.3%	12.6µM*	-0.4%	?
COc1ccc(C(=O)Nc2ccc(Cl)cc2C(=O)NCc2ccco2)cc1OC	25.1µM*	82.0%	-26.7%	?	?
SMILES	HEK293 cAMP cs	Tau fil binding	ERK AVP block	TSHR ag	CRE-bla Fsk
COc1cccc(Nc2ncc3nc(-c4cccs4)c(=O)n(C[C@H]4CCCO4)c3n2)c1	?	439.2%	38.4%	?	?
CCn1cc(C(=O)OCc2cccc(Br)c2)c(=O)c2ccc(C)nc21	?	143.5%	-4.1%	?	?
Cc1ccc(N=Cc2cccc(O)c2O)c(C)c1	-24.6%	nt	nt	-38.8%	nt
COCCn1c(=O)c(-c2cccs2)nc2cnc(Oc3ccccc3)nc21	12.2%	?	42.4%	nt	?
COc1ccccc1N1CCN(C/C=C/c2ccc(N(C)C)cc2)CC1	-40.9%	?	15.8µM*	?	-11.1%
CC(C)c1ccc(S(=O)(=O)N2CCN(C(=O)c3cccc(F)c3)CC2)cc1	20µM*	8.1%	15.3%	?	?
CN(C)C(=O)c1ccc(-c2nc(N(C)C)c3ccccc3n2)cc1	-16.1%	-18.9%	-10.9%	6.0%	7.94µM*
N#Cc1nc(N2CCCCC2)nc(N2CCOCC2)n1	15.0%	2.51µM*	?	31.8%	?
Cc1ccc2oc3c(c(=O)c2c1)C(c1cccc(O)c1)N(c1ccccn1)C3=O (stereo not given)	-0.3%	12.6µM*	?	-5.1%	16.4%
COc1ccc(Cc2nnc(SCC(=O)c3ccc(OC)cc3)o2)cc1	31.6µM*	18.9%	-12.4%	?	0.5%
O=C1CCC=C1[C@@H](O)CCc1ccccc1	-2.7%[11.4 µM]	nt	4.4%[11.5 µM]	-1.1%[11.4 µM]	nt
c1ccc(CNc2ncncc2-c2ccoc2)cc1	?	17.0%	-4.9%	?	-17.0%
CNc1nc2sc3c(c2c(=O)n1C)CC(C)(C)SC3	-23.0%	176.7%	-3.3%	-11.5%	12.6µM*
CS(=O)(=O)Nc1ccc(Nc2c3ccccc3nc3ccccc23)cc1	-8.8%[11.4 µM]	1.58µM*	-5.6%[11.5 µM]	-6.6%[11.4 µM]	16.5%[7.6 µM]
CC(=O)O[C@@H]1CC(C)=C2[C@H]1[C@H](C)CC[C@H]2/C=C(\C)C(=O)O	29.1%	-1.4%	19.3%	2.4%	-0.3%
CN1CCN(c2cc(-c3ccc(N(C)C)cc3)ncn2)CC1	-9.9%	-4.5%	-5.3%	-1.2%	?
COc1ccc(CNc2nc(-c3ccc4c(c3)OCO4)nc3ccccc23)c(OC)c1	-3.1%	259.8%	-9.5%	-3.0%	?
COc1ccc(-n2nnnc2-c2cccc(OC)c2)cc1	?	1.5%	19.0%	?	?
CCCCCCC1Cc2cc(OC)c(OC)cc2C(C(C(=O)OCC)C(=O)OCC)O1 (stereo not given)	5.9%[11.4 µM]	nt	36.3%[11.5 µM]	-1.3%[11.4 µM]	nt
Cc1ccc(S(=O)(=O)N2CCN(C(=O)COc3ccc(-c4nnco4)cc3)CC2)cc1	6.2%	5.7%	-2.5%	-1.1%	-6.0%
